{"source": "PubChem BioAssay AID2253", "about": "(Southern Research Specialized Biocontainment Screening …, 2010)", "note": "Out of some 2,200 compounds screened, about 1,300 (59%) were called active. The rule behind the calls is not given here. The set was probably picked from earlier hits. Only a sample is shown. Potency and affinity values are given separately."}
{"assay": "human monocytic cell viability reduction – S. typhimurium screen hits, cytotoxicity control for Salmonella PhoP regulon inhibitors, dose response (AID 2253)", "settings": "THP-1 viability, CellTiter-Glo luminescence, 72 h; series mostly up to 50 µM; viability: at the top concentration"}
{"molecule": "CC[C@H]1OC(=O)[C@H](C)[C@@H](O[C@H]2C[C@@](C)(OC)[C@@H](O)[C@H](C)O2)[C@H](C)[C@@H](O[C@@H]2O[C@H](C)C[C@H](N(C)C)[C@H]2O)[C@](C)(O)C[C@@H](C)[C@@H]2N[C@@H](COCCOC)O[C@H]([C@H]2C)[C@]1(C)O", "viability": "82.6% (inactive)"}
{"molecule": "CC[C@H]1OC(=O)[C@H](C)[C@@H](O[C@H]2C[C@@](C)(OC)[C@@H](O)[C@H](C)O2)[C@H](C)[C@@H](O[C@@H]2O[C@H](C)C[C@H](N(C)C)[C@H]2O)[C@](C)(O)C[C@@H](C)CN(C)[C@H](C)[C@@H](O)[C@]1(C)O", "viability": "89.2% (inactive)"}
{"molecule": "COc1ccccc1CC(=O)N1CCN(c2ccccn2)CC1", "viability": "90.4% (inactive)"}
{"molecule": "COCC(=O)N(Cc1ccco1)c1nnc(C2CCOC2)s1", "note": "(stereo not given)", "viability": "99% (inactive)"}
{"molecule": "COc1ccc(OC)c(NC(=O)c2cc3c(Cl)nc4ccccc4c3s2)c1", "viability": "95.3% (inactive)"}
{"molecule": "COc1ccc(C(=O)NCCC2=CCCCC2)cc1OC", "viability": "93.9% (inactive)"}
{"molecule": "Cc1ccc2[nH]c3c(=O)n(CCc4cnc[nH]4)cnc3c2c1", "viability": "86.3% (inactive)"}
{"molecule": "C=CCNc1nnc(Cl)c2ccccc12", "viability": "85.3% (inactive)"}
{"molecule": "O=P(Cc1cc[n+]([O-])cc1)(c1ccccc1)c1ccccc1", "viability": "82.4% (inactive)"}
{"molecule": "NC(=S)c1cc2ccc(O)cc2oc1=O", "viability": "87.2% (inactive)"}
{"molecule": "Cn1ncc(Br)c1C(=O)NCc1cccs1", "viability": "92.8% (inactive)"}
{"molecule": "O=C(NCc1cccs1)Nc1cccs1", "viability": "90.7% (inactive)"}
{"molecule": "CC(C)=CCN1CCN(Cc2ccoc2)CC1CCO", "note": "(stereo not given)", "viability": "94.6% (inactive)"}
{"molecule": "COc1ccc(NC(=O)CSc2nc(C)cs2)cc1OC", "viability": "93.2% (inactive)"}
{"molecule": "CSC(=NS(=O)(=O)c1ccccc1)SC", "viability": "80.6% [at 25 µM] (inactive)"}
{"molecule": "CCn1nc(C(=O)NCc2ccco2)c(Cl)c1Cl", "viability": "81.5% (inactive)"}
{"molecule": "O=C(NCc1ccco1)C1CC(=O)N(CCc2ccccc2)C1", "note": "(stereo not given)", "viability": "99.7% (inactive)"}
{"molecule": "O=C(CNc1ccccc1)Nc1ccc(F)cc1", "viability": "87.7% (inactive)"}
{"molecule": "CCN(CC(=O)Nc1ccc(N2CCOCC2)cc1)Cc1nc2ccccc2c(=O)[nH]1", "viability": "87.8% (inactive)"}
{"molecule": "Cc1c(C(c2cccc([N+](=O)[O-])c2O)c2c(C)n(C)n(-c3ccccc3)c2=O)c(=O)n(-c2ccccc2)n1C", "viability": "106% (inactive)"}
{"molecule": "Cc1ccc(CNC(=O)c2cccc(S(C)(=O)=O)c2)cc1", "viability": "91.7% (inactive)"}
{"molecule": "CN(C)C(=O)c1cn(N(C)c2ncc(C(F)(F)F)cc2Cl)c(=O)c2ccccc12", "viability": "100% (inactive)"}
{"molecule": "CCOc1cc(C2Nc3cccc4cccc(c34)N2)ccc1O", "viability": "106% (inactive)"}
{"molecule": "COc1cc(C2Nc3cccc4cccc(c34)N2)cc(OC)c1O", "viability": "94.5% (inactive)"}
{"molecule": "NC(=O)c1ccccc1NC(=O)/C=C/C(=O)O", "viability": "94% (inactive)"}
{"molecule": "COc1ccc(NC(=O)c2sccc2SCC#N)cc1", "viability": "85.5% (inactive)"}
{"molecule": "COC(=O)C1(O)CC(C(C)C)=NN1C(=O)c1ccc(Cl)cc1", "note": "(stereo not given)", "viability": "87.9% (inactive)"}
{"molecule": "CCCCn1cnc2sc(-c3ccccc3)cc2c1=O", "viability": "81.9% (inactive)"}
{"molecule": "CCn1cc(C(=O)O)c(=O)c2cc(F)c(N3CCNCC3)cc21", "viability": "92% (inactive)"}
{"molecule": "CC(=O)Nc1ccc(C(=O)N2CCN(C(=O)c3ccco3)CC2)cc1", "viability": "91.3% (inactive)"}
{"molecule": "COc1cc(OC)c(NC(=O)Nc2ccc(OC)c(OC)c2)cc1Cl", "viability": "90.3% (inactive)"}
{"molecule": "CCn1cc(C(=O)O)c(=O)c2cc(F)c(N3CCN(C)CC3)cc21", "viability": "100% (inactive)"}
{"molecule": "O=C1OCC(CO)(CO)N=C1NNc1ccc(Cl)c(Cl)c1", "viability": "89.3% (inactive)"}
{"molecule": "Cc1ccc(NC(=O)COc2ncnc3c(Cl)cc(Cl)cc23)cc1[N+](=O)[O-]", "viability": "80.3% (inactive)"}
{"molecule": "COC(=O)CCC(=O)Nc1ccc(Cl)c(Cl)c1", "viability": "102% (inactive)"}
{"molecule": "CC(C)Cc1oc(C(=O)O)cc1CN", "viability": "97.5% (inactive)"}
{"molecule": "Cc1ccc(CNc2oc(-c3cccs3)nc2C#N)cc1", "viability": "88.9% [at 25 µM] (inactive)"}
{"molecule": "CC1C(C#N)=C(N)OC2=C1C(=O)CCC2", "note": "(stereo not given)", "viability": "98.9% (inactive)"}
{"molecule": "CCCCN(CCCC)C(=O)c1cn(CC)c2cc(N3CCN(C)CC3)c(F)cc2c1=O", "viability": "91.2% (inactive)"}
{"molecule": "Cc1[nH][nH]c(=O)c1C(c1ccc(O)c([N+](=O)[O-])c1)c1c(C)[nH][nH]c1=O", "viability": "93.3% (inactive)"}
{"molecule": "COc1cc(CNCc2ccccn2)ccc1OCC(=O)NC(C)(C)C", "viability": "95.7% (inactive)"}
{"molecule": "O=C(CN(c1ccc(F)cc1)S(=O)(=O)c1ccc2c(c1)OCCO2)NCc1cccnc1", "viability": "92.6% (inactive)"}
{"molecule": "COCCn1cc(C(=O)N2CCC(C)CC2)c2c3ccccc3n(C)c2c1=O", "viability": "82.2% (inactive)"}
{"molecule": "Cc1ccc(S(=O)(=O)N2CCC(C(N)=O)CC2)c(C)c1C", "viability": "87.3% (inactive)"}
{"molecule": "O=C(NCc1cccs1)[C@@H]1CSC2c3ccccc3C(=O)N21", "note": "(stereo not given in full)", "viability": "97.5% (inactive)"}
